T cruzi growth: T. cruzi proliferation inhibition; T. cruzi beta-gal in NIH3T3, GalScreen luminescence, 90 h; inhibition, % at 8.34 µM; hit rate 5.9% among 77,000; AID 624255;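 active means mean inhibition above about 93%, with at least 55% of replicates each passing it, limit read from the data, passing the limit was not always enough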
Pf Dd2 inh: inhibitors of Plasmodium falciparum Dd2 growth; P. falciparum Dd2 growth, SYBR Green, 72 h; hits give low values; activity change, % at 10 µM; hit rate 2.3% among 94,000; AID 1159554; in the data active means activity change below about -80%
C diff growth: C. difficile growth inhibition. Clostridium difficile clinical isolate growth, OD600, 24 h; hits give low values. growth activity, negative = inhibition, % at 16 µg/mL (by protocol). hit rate 0.25% among 86,000;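 active means mean growth activity at or below -80% and every replicate also at or below -80%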
Each line names hits and unclear results; the compound was inactive in the other large screens; ! = not confirmed by another sample. Hits are enriched below; roughly 6.8% of the tested compounds scored in any of these assays.

Cc1noc(C)c1S(=O)(=O)N(C)C[C@@H]1OCCCC[C@H](C)Oc2ccc(NC(=O)c3ccccc3)cc2C(=O)N([C@H](C)CO)C[C@H]1C	none
C[C@H](CO)N1C[C@H](C)[C@H](CN(C)C)Oc2cc(C#CCC3CCCC3)ccc2S1(=O)=O	none
Cc1noc(C)c1S(=O)(=O)N(C)C[C@H]1OCCCC[C@H](C)Oc2ccc(NC(=O)Nc3ccc(C(F)(F)F)cc3)cc2C(=O)N([C@@H](C)CO)C[C@@H]1C	T cruzi growth 88.9, Pf Dd2 inh -83.3
CO[C@H]1CN(C)C(=O)c2cc(NC(=O)c3ccccc3F)ccc2OC[C@H](C)N(C(C)=O)C[C@@H]1C	none (no result: C diff growth)
CCC(=O)Nc1ccc2c(c1)C(=O)N(C)C[C@H](OC)[C@H](C)CN(Cc1cncnc1)[C@@H](C)CO2	none (no result: Pf Dd2 inh, C diff growth)
O=C(C[C@H]1CC[C@H]2[C@@H](COC[C@@H](O)CN2CCC(F)(F)F)O1)NCC1CCCCC1	none
C[C@@H]1CN([C@H](C)CO)C(=O)c2cc(C#CC(C)(C)O)cnc2O[C@H]1CN(C)C(=O)CC1CC1	none
C[C@H](CO)N1C[C@H](C)[C@@H](CN(C)Cc2ccc(C(F)(F)F)cc2)Oc2c(NC(=O)CCCCCC(=O)Nc3ccccc3N)cccc2C1=O	Pf Dd2 inh -88.9 (no result: T cruzi growth)
COCC(=O)N1CCCCN2[C@H](CO)[C@@H](c3ccc(-c4cccc(C)c4)cc3)[C@H]2C1	none
C[C@@H]1CN([C@H](C)CO)C(=O)c2cccc(NC(=O)C3CCOCC3)c2O[C@H]1CN(C)Cc1ccc(-c2ccccc2)cc1	Pf Dd2 inh -84
C[C@@H]1CN([C@@H](C)CO)C(=O)Cc2cc(NC(=O)Nc3ccc4c(c3)OCO4)ccc2O[C@H]1CN(C)Cc1ccc2c(c1)OCO2	Pf Dd2 inh -87
Cc1noc(C)c1S(=O)(=O)N(C)C[C@H]1OCCCC[C@@H](C)Oc2ccc(NC(=O)Nc3ccc4c(c3)OCO4)cc2C(=O)N([C@@H](C)CO)C[C@@H]1C	Pf Dd2 inh -86.1
CCC(=O)N1[C@H](CO)[C@H](c2ccc(C3=CCCCC3)cc2)[C@H]1CNC1CCCC1	Pf Dd2 inh -90 (no result: T cruzi growth)
C[C@H]1CN([C@@H](C)CO)S(=O)(=O)c2ccc(-c3ccncc3)cc2O[C@@H]1CN(C)C(=O)C1CCC1	none (no result: C diff growth)
CCCNC(=O)Nc1ccc2c(c1)OC[C@@H](C)N(Cc1ccccn1)C[C@@H](C)[C@@H](OC)CN(C)C2=O	none (no result: C diff growth)
C[C@@H]1CCCCO[C@@H](CN(C)C(=O)Nc2ccc(F)cc2)[C@H](C)CN([C@H](C)CO)C(=O)c2cc(NC(=O)c3ccccc3)ccc2O1	none
CC(=O)N1CC2(C1)[C@H](c1ccc(-c3cccc(F)c3)cc1)[C@H](CO)N2CC1CCOCC1	none (no result: T cruzi growth)
CC(=O)N(C)C[C@H]1OCc2ccccc2-c2ccccc2C(=O)N([C@H](C)CO)C[C@H]1C	none
C[C@H](CO)N1C[C@H](C)[C@H](CN(C)Cc2ccc(C(=O)O)cc2)OCCCC[C@H](C)Oc2ccc(NC(=O)Nc3cccc4ccccc34)cc2C1=O	none
C/C=C/c1ccc(C2[C@H]3CNC[C@@H]2N3Cc2cc(F)ccc2F)cc1 (stereo not given in full)	Pf Dd2 inh -84! (no result: T cruzi growth)
C[C@@H]1CN([C@@H](C)CO)C(=O)c2cccc(NC(=O)c3nc4ccccc4s3)c2O[C@H]1CN(C)C(=O)Nc1ccc(C(F)(F)F)cc1	Pf Dd2 inh -89.7
C[C@@H]1CN([C@H](C)CO)C(=O)c2cccc(NC(=O)c3nc4ccccc4s3)c2O[C@@H]1CN(C)C(=O)Nc1ccc2c(c1)OCO2	none (no result: C diff growth)
C[C@@H]1CN([C@@H](C)CO)C(=O)Cc2cc(NC(=O)Nc3ccc(F)cc3)ccc2O[C@H]1CN(C)Cc1ccc2c(c1)OCO2	none (no result: T cruzi growth)
C[C@@H]1CN([C@@H](C)CO)C(=O)Cc2cc(NC(=O)Nc3ccccc3)ccc2O[C@H]1CN(C)Cc1ccc2c(c1)OCO2	Pf Dd2 inh -88
C[C@H](CO)N1C[C@H](C)[C@@H](CN(C)C(=O)Nc2cccc3ccccc23)OCCCC[C@H](C)Oc2ccc(NS(=O)(=O)c3ccc(Cl)cc3)cc2C1=O	none
CCNC(=O)[C@@H]1[C@@H](CO)[C@@H]2Cn3c(ccc(-c4ccccc4F)c3=O)[C@@H]2N1C(C)=O	none
COc1cccc(NC(=O)Nc2ccc3c(c2)C(=O)N(C)[C@H]2CC[C@@H](CC(=O)O)O[C@@H]2CO3)c1	none
CN(C)C(=O)c1ccc(-c2ccc([C@@H]3[C@@H](CO)N4CCCCN(Cc5cccnc5)C[C@H]34)cc2)cc1	none
CC(C)CC#Cc1ccc([C@@H]2[C@H](CO)N3CCCCN(S(=O)(=O)Cc4ccccc4)C[C@@H]23)cc1	Pf Dd2 inh -84
COc1ccc(NC(=O)Nc2ccc3c(c2)C(=O)N([C@H](C)CO)C[C@H](C)[C@H](CN(C)S(=O)(=O)c2c(C)noc2C)OCCCC[C@H](C)O3)cc1	none
C[C@H](CO)N1C[C@H](C)[C@H](CN(C)Cc2ccc(C(F)(F)F)cc2)Oc2c(NC(=O)CCCCCC(=O)Nc3ccccc3N)cccc2C1=O	Pf Dd2 inh -85.6 (no result: T cruzi growth)
C[C@@H]1CCCCO[C@H](CN(C)CC2CCCCC2)[C@H](C)CN([C@H](C)CO)C(=O)c2cc(NC(=O)Nc3cccc4ccccc34)ccc2O1	Pf Dd2 inh -88
C[C@H](CO)N1C[C@H](C)[C@@H](CN(C)Cc2ccc(C(F)(F)F)cc2)OCCCC[C@H](C)Oc2ccc(NC(=O)Cc3ccccc3)cc2C1=O	Pf Dd2 inh -81.4 (no result: C diff growth)
O=C(CC1CC1)N1CC[C@@H]2[C@H](CO)Nc3ccc(-c4cccc(F)c4)cc3[C@@H]21	none
Cc1ccc(S(=O)(=O)N(C)C[C@@H]2OCCCC[C@@H](C)Oc3ccc(NC(=O)NC4CCCCC4)cc3C(=O)N([C@@H](C)CO)C[C@@H]2C)cc1	Pf Dd2 inh -86
N#C[C@@H]1[C@@H](c2ccccc2-c2ccccc2)[C@H](CO)N1C(=O)Cc1ccccc1	none (no result: T cruzi growth)
O=C(Nc1ccc(C(F)(F)F)cc1)N1C[C@@H]2N[C@H](C1)C2c1ccc(-c2cccnc2)cc1 (stereo not given in full)	Pf Dd2 inh -91!, C diff growth -102! (no result: T cruzi growth)
O=S(=O)(c1cccs1)N1CCCCN2[C@@H](CO)[C@@H](c3ccc(Br)cc3)[C@@H]2C1	none
CCCC#Cc1ccc([C@@H]2[C@@H](CO)N(C(=O)C3CCCCC3)[C@H]2C#N)cc1	none
CCCNC[C@@H]1[C@@H](c2ccc(C3=CCCC3)cc2)[C@@H](CO)N1C(=O)C1CCCC1	Pf Dd2 inh -92 (no result: T cruzi growth)
C[C@@H]1CN([C@H](C)CO)S(=O)(=O)c2ccc(C#Cc3ccccc3)cc2O[C@@H]1CN(C)C(=O)Nc1ccccc1	none
C[C@H]1CN([C@@H](C)CO)C(=O)c2c(c3ccccc3n2C)-c2ccccc2CO[C@@H]1CN(C)C(=O)Nc1cccc(C(F)(F)F)c1	Pf Dd2 inh -94 (no result: T cruzi growth)
Cc1ccc(-c2ccc3c(c2)O[C@@H](CN(C)C(=O)C2CCC2)[C@@H](C)CN([C@@H](C)CO)S3(=O)=O)cc1	none
O=C(Nc1ccc2c(c1)[C@@H]1C[C@@H](CC(=O)N3CCc4ccccc4C3)O[C@@H](CO)[C@@H]1O2)Nc1ccccc1F	none (no result: T cruzi growth)
COc1ccc2c3c(n(C)c2c1)[C@@H](CO)N(C(=O)Nc1ccc(F)cc1)CC31CN(S(=O)(=O)c2cn(C)cn2)C1	none (no result: T cruzi growth)
C[C@@H]1CN([C@@H](C)CO)C(=O)c2cccc(NC(=O)CCCCCC(=O)Nc3ccccc3N)c2O[C@@H]1CN(C)Cc1ccc(C(F)(F)F)cc1	Pf Dd2 inh -91.9 (no result: C diff growth)
C[C@@H]1CN([C@@H](C)CO)C(=O)c2cccc(NC(=O)C3CCOCC3)c2O[C@H]1CN(C)Cc1ccc(-c2ccccc2)cc1	Pf Dd2 inh -84
CN1C(=O)c2cc(NS(C)(=O)=O)ccc2OC[C@H]2O[C@H](CC(=O)NC3CCCCC3)CC[C@H]21	none (no result: Pf Dd2 inh)
C[C@H](CO)N1C[C@H](C)[C@H](CN(C)C(=O)Nc2cccc(F)c2)OCc2ccccc2-c2c(n(C)c3ccccc23)C1=O	none (no result: C diff growth)

Source: PubChem BioAssay
